TSHR ag: agonists of human thyroid stimulating hormone receptor; P16473; HEK293-CNG-TSHR cells (CNG channel as cAMP sensor), membrane potential dye, cAMP; Potency, µM (titrated, usually from 57.1 µM), usual class: activators; 73,000 tested, 0.48% active; active = well fitted activation curve with a large enough effect in the main read-out, with a control signal flat, not every such curve was filed as active; inconclusive = small, poorly fitted or top-dose-only effect, or a change in a side signal; inactive = no such curve, though single readings can be large or run the other way; reference of the percent scale not stated here;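 also: the control signal comes from parental cells without the receptor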
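HEK 293 cells stably expressing TSHR and a modified CNG channel, with CNG-only parental cells as counterscreen, were preloaded 60 min at room temperature with membrane potential dye containing 100 uM RO 20-1724. Compound exposure was 30 min, and depolarization was read as fluorescence at 590 nm.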
Caspase-7 inhib: allosteric or competitive inhibitors of human caspase-7. P55210. Potency, µM (doses to about 57.5 µM), hits mostly inhibitors. 75,000 tested, 0.02% active. recombinant caspase-7, Ac-DEVD-AFC fluorescence rate. AID 889; active = well fitted inhibition curve with a large enough effect in the main read-out, with a control signal flat, not every such curve was filed as active; inconclusive = small, poorly fitted or top-dose-only effect, or a change in a side signal
ERK AVP block: inhibitors of vasopressin-stimulated ERK signaling pathway; HEK293-V1b, vasopressin-stimulated pERK AlphaScreen; Potency, µM (series often up to 57.5 µM), hits mostly inhibitors; 72,000 tested, 0.99% active; also: nearly all actives have a fitted effect of over 55% in size
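Phosphorylated ERK1/2 detected via AlphaScreen bead proximity in lysates of V1b-expressing HEK293 cells given 25 nM vasopressin for 5 min after 30 min compound exposure (37 °C). AC50 from Hill equation; basal DMSO 0%, vasopressin 100%.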
HEK293 cAMP cs: raises cAMP in parental HEK293 cells, TSHR agonist counter-screen. parental HEK293 CNG cAMP sensor, membrane potential fluorescence. Potency, µM (series often up to 57.1 µM), actives largely listed as activators. 73,000 tested, 2.5% active. AID 938; also: nearly all actives have a fitted effect of over 55% in size
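Counterscreen for endogenous-receptor signalling: CNG-channel HEK 293 cells report cAMP rise by membrane depolarization. After 60 min dye equilibration with 100 uM RO 20-1724, compounds incubated 30 min before bottom-read fluorescence at 590 nm.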
GBA activity: alters purified human glucocerebrosidase activity; P04062; purified enzyme, resorufin glucoside fluorescence (screen aimed at inhibitors), 20 min; Potency, µM; 48,000 tested, 1.1% active; AID 360; in the data active = potency below about 15 µM; inconclusive = mostly about 16 µM to 33 µM;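 also: the screen sought inhibitors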
Target sequence (P04062 whole entry, looked up): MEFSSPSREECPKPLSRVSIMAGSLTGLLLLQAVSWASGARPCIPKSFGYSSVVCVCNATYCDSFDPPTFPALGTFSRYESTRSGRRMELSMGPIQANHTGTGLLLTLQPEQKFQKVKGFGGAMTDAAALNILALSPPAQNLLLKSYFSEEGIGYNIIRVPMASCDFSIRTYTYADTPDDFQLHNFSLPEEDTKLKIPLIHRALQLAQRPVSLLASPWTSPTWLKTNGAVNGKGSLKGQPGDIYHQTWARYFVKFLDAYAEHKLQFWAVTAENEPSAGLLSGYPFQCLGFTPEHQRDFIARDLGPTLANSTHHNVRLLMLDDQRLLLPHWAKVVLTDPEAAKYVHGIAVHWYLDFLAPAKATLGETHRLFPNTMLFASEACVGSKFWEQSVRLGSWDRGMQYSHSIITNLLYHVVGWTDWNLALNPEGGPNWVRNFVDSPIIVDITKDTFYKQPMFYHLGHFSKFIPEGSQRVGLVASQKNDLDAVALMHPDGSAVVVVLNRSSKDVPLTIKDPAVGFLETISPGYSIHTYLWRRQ
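Compounds titrated against 0.2 nM normal enzyme, 30 uM resorufin beta-D-glucopyranoside substrate, citrate/phosphate buffer with taurocholate and tween-20, pH 5.9. Reaction ran 20 min at room temperature; fluorescence (Ex 548/Em 600) gave AC50.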
Casp1 inh: allosteric or competitive inhibitors of human caspase-1 | Caspase-1 enzyme, Ac-WEHD-AFC fluorogenic rate | Potency, µM (top dose mostly 57.5 µM), usual class: inhibitors | AID 900 | P29466 | 75,000 tested, 0.03% active
A number is an active result; [ ] = remark or other dose. Only some compounds are listed: those with a hit (about 4.5% of all), similar ones and a draw of the others. Unless noted, calls follow the shape of the dose curve; as a rule, active = well fitted curve in the direction sought with a large enough effect; inconclusive = small, poorly fitted or top-dose-only effect, or another doubt; inactive = no such curve, though single readings can be large; an effect the other way counts as inactive or inconclusive.

Screening Cc1cccc(C)c1NC(=O)C(c1cccs1)N(Cc1ccco1)C(=O)Cn1nnc2ccccc21 (stereo not given) returned TSHR ag inconclusive, Caspase-7 inhib inactive, ERK AVP block inactive, HEK293 cAMP cs 15.8µM, GBA activity inactive and Casp1 inh inactive.
`COc1cccc(Cn2c(=O)cnc3cnc(Oc4cccc(Cl)c4)nc32)c1` gave TSHR ag inactive, Caspase-7 inhib inactive, ERK AVP block inactive, HEK293 cAMP cs inactive and Casp1 inh inactive.
`c1ccc(CCN2CCN(c3ncnc4c3cnn4-c3ccccc3)CC2)cc1` gave TSHR ag inactive, Caspase-7 inhib inactive, ERK AVP block 16µM, HEK293 cAMP cs inactive, GBA activity inactive and Casp1 inh inactive.
`COc1ccc(CC(=O)Nc2ccc(-c3nnc(-c4ccccc4)o3)cc2)cc1OC` gave TSHR ag inactive, Caspase-7 inhib inactive, ERK AVP block inactive, HEK293 cAMP cs inactive, GBA activity inactive and Casp1 inh inactive.
`COc1ccc(C2=CC(c3c(C)nn(-c4ccccc4)c3Cl)n3nnnc3N2)cc1OC` (stereo not given) gave TSHR ag inconclusive, Caspase-7 inhib inconclusive, ERK AVP block inconclusive, HEK293 cAMP cs inactive and GBA activity inactive.
`COc1ccccc1NS(=O)(=O)c1cc(C(=O)O)ccc1F` gave TSHR ag inactive, Caspase-7 inhib inactive, HEK293 cAMP cs inactive and Casp1 inh inactive.
`NS(=O)(=O)c1cc(C(=O)O)c(O)c2ccccc12` gave TSHR ag inactive[11.4 µM], Caspase-7 inhib inactive[11.5 µM], ERK AVP block inactive[11.5 µM], HEK293 cAMP cs inactive[11.4 µM] and Casp1 inh inactive[11.5 µM].
For Clc1ccccc1-c1cc(NCc2ccccc2)ncn1 the results were TSHR ag inconclusive, Caspase-7 inhib inactive, ERK AVP block 25µM, HEK293 cAMP cs inconclusive and Casp1 inh inactive.
For COC(=O)[C@@]1(Cc2ccc(OC)cc2)[C@H]2c3cc(C(=O)N4CCCC4)n(CCF)c3C[C@H]2CN1C(=O)c1ccccc1 the results were TSHR ag inconclusive, Caspase-7 inhib inactive, ERK AVP block inactive, HEK293 cAMP cs 20µM and Casp1 inh inactive.
COC(=O)[C@@]1(Cc2ccc(F)cc2)[C@H]2c3cc(C(=O)N4CCCC4)n(Cc4ccc(C)o4)c3C[C@H]2CN1C(=O)c1ccccc1 was read as TSHR ag inconclusive, Caspase-7 inhib inactive, ERK AVP block inactive, HEK293 cAMP cs 32µM and Casp1 inh inactive.
O=c1c2cnn(-c3ccccc3)c2nc(-c2ccco2)n1-c1ccccc1 was read as TSHR ag inconclusive, Caspase-7 inhib inactive, ERK AVP block inconclusive, HEK293 cAMP cs 20µM and Casp1 inh inactive.
`CCn1c(SCC(=O)N2CCc3ccccc3C2)nc2c1c(=O)n(C)c(=O)n2C` gave TSHR ag inactive, Caspase-7 inhib inactive, ERK AVP block inconclusive, HEK293 cAMP cs inactive, GBA activity inactive and Casp1 inh inactive.
`O=C1c2ccccc2N2C(=O)c3ccccc3C2N1Cc1ccco1` (stereo not given) gave TSHR ag inconclusive, Caspase-7 inhib inactive, ERK AVP block inconclusive, HEK293 cAMP cs 25µM and Casp1 inh inactive.
Screening COc1ccc(CNc2ncncc2-c2c(C)noc2C)c(OC)c1 returned TSHR ag inactive, Caspase-7 inhib inactive, ERK AVP block inactive, HEK293 cAMP cs inactive and Casp1 inh inactive.
`CN1[C@@H](c2ccccc2)CC(=NO)C[C@H]1c1ccccc1` gave TSHR ag inactive[11.4 µM], Caspase-7 inhib inactive[11.5 µM], ERK AVP block inactive[11.5 µM], HEK293 cAMP cs inactive[11.4 µM] and Casp1 inh inactive[11.5 µM].
CCOC(=O)c1ccccc1NC(=O)c1ccc(NS(C)(=O)=O)cc1 was read as TSHR ag inactive, Caspase-7 inhib inactive, ERK AVP block 25.1µM, HEK293 cAMP cs inactive, GBA activity inactive and Casp1 inh inactive.
O=C1c2ccccc2-c2cc([N+](=O)[O-])c([N+](=O)[O-])cc21 was read as TSHR ag inactive[11.4 µM], Caspase-7 inhib inactive[11.5 µM], ERK AVP block inconclusive, HEK293 cAMP cs inactive[11.4 µM] and Casp1 inh inactive[11.5 µM].
Screening N=C(C[C@@H](O)COc1ccccc1-c1ccccc1)N1CCCCC1 returned TSHR ag inconclusive, Caspase-7 inhib inactive, ERK AVP block inactive, HEK293 cAMP cs 32µM and Casp1 inh inactive.
CCc1nc(N2CCCCC2)c2oc3ccccc3c2n1 was read as TSHR ag inconclusive, Caspase-7 inhib inactive, ERK AVP block inactive, HEK293 cAMP cs 25.1µM, GBA activity inactive and Casp1 inh inactive.
Screening CCC(CC)C(=O)Nc1cccc(-c2nc3ccccc3o2)c1 returned TSHR ag 6.3µM, Caspase-7 inhib inactive, ERK AVP block inactive, HEK293 cAMP cs inactive, GBA activity inactive and Casp1 inh inactive.
For Cc1cc(OCC(=O)NCc2nc(-c3ccccc3)no2)c(C)cc1Br the results were TSHR ag inconclusive, Caspase-7 inhib inactive, ERK AVP block inactive, HEK293 cAMP cs 31.6µM, GBA activity inactive and Casp1 inh inactive.
Screening CC(C)C[C@@H](CC(=O)N[C@H](CC(=O)N[C@@H]1CCNC[C@H]1C(=O)N[C@H](CC(=O)N[C@@H](CCC(=O)O)CC(=O)O)Cc1ccccc1)C(C)C)NC(=O)[C@@H]1CCCC[C@H]1N returned HEK293 cAMP cs inactive.
COC(=O)C1=C(C)NC(C)=C(C(=O)OC)C1c1cn(-c2ccccc2)nc1-c1ccco1 was read as TSHR ag 1.6µM, Caspase-7 inhib inactive, ERK AVP block inactive, HEK293 cAMP cs inactive and Casp1 inh inactive.
Screening O=C1CC2CS(=O)(=O)CC2N1c1ccc(Oc2ccccc2)cc1 (stereo not given) returned TSHR ag inactive, Caspase-7 inhib inactive, ERK AVP block inactive, HEK293 cAMP cs inactive, GBA activity inactive and Casp1 inh inactive.
Screening CCn1c(SCC(=O)N2c3ccccc3Sc3ccccc32)nc2c1c(=O)n(C)c(=O)n2C returned TSHR ag 20µM, Caspase-7 inhib inactive, ERK AVP block inactive, HEK293 cAMP cs inactive, GBA activity inactive and Casp1 inh inactive.
COC(=O)[C@@]1(Cc2ccc(OC)cc2)[C@H]2c3cc(C(=O)N4CCCC4)n(CCN4CCOCC4)c3C[C@H]2CN1C(=O)c1ccccc1 was read as TSHR ag inconclusive, Caspase-7 inhib inactive, ERK AVP block inactive, HEK293 cAMP cs 20µM and Casp1 inh inactive.
For Cc1ccc(SC/C(O)=C(\C#N)c2nc3ccccc3s2)cc1 the results were TSHR ag inconclusive, Caspase-7 inhib inactive, ERK AVP block inactive, HEK293 cAMP cs inconclusive, GBA activity inactive and Casp1 inh inactive.
`N#[N+]c1ccc(Nc2ccccc2)cc1` gave TSHR ag inactive[11.4 µM], Caspase-7 inhib inactive[11.5 µM], ERK AVP block inactive[11.5 µM], HEK293 cAMP cs inactive[11.4 µM] and Casp1 inh inactive[11.5 µM].
